Here are results for 32 molecules from PubChem BioAssay AID774 (SRMLSC, 2007).

SMILES strings stand for the structures. Hit rate of the full screen: of about 65,000 compounds, about 15 (0.02%) were called active. The list is a sample of the results. Values without a mark were called inactive.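 The calls were made as follows: active = single-dose screening hits from any of four coupled enzyme assays that gave an IC50 when retested across doses; inconclusive = no clear call, values can overlap the other calls; inactive = the rest.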 Non-standard residues stand in square brackets, D forms with d. Residues, ends and D or L forms follow the SMILES beside them. ξ: configuration not given here. ξV = CC(C)C(N)C(=O)O

Usually inhibition stands for the percentage by which the read-out fell short of the control.

The nature of the assay: inhibitors of PK/LDH coupling enzymes, profiling panel, artefact control, biochemical, MLSMR library (AID 774).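 Also: the DPM-DC format reads NADH fluorescence rather than 340 nm absorbance.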 The conditions noted are these: coupled PK/LDH NADH assays, four targets; at 10 µM; hits give high values.
As for `O=C(NC1=NCCS1)c1ccc(Cl)s1`, the inhibition is 10%.

Regarding `c1ccc(-c2noc(-c3cccs3)n2)nc1`, the inhibition is 3%.

Regarding `CCCOC(=O)Nc1sc2c(c1C(=O)OCC)CCC2`, the inhibition was 5%.

Regarding `O.O.O.O=S(=O)([O-])OC[C@H]1O[C@@H](O[C@]2(COS(=O)(=O)[O-])O[C@H](OS(=O)(=O)[O-])[C@@H](OS(=O)(=O)[O-])[C@@H]2OS(=O)(=O)[O-])[C@H](OS(=O)(=O)[O-])[C@@H](OS(=O)(=O)[O-])[C@@H]1OS(=O)(=O)[O-].[Al]`, the inhibition is 1%.

As for `CC(=O)c1c(C)n([O-])c2ccccc2[n+]1=O`, the inhibition is 5%.

As for `Cc1ccc2[nH]c3c(c2c1)CN(C(=O)CN1CCN(c2ccccc2)CC1)CC3`, the inhibition was 3%.

Consider `CCn1c(SCC(=O)NCc2ccco2)nnc1-c1ccc(N)cc1`, for which the inhibition was 3%.

Turning to `COc1ccc2c3c(c(=O)oc2c1OCC(=O)C(C)(C)C)CCCC3`, the inhibition is 4%.

For `O=C(O)c1ccc(F)c(S(=O)(=O)Nc2ccccc2)c1`, the inhibition was 6%.

Regarding `CC1CN(Cc2nc3c(c(=O)n(C)c(=O)n3C)n2Cc2cccc(Cl)c2)CC(C)O1` (configuration not stated), the inhibition is 5%.

With `CC(=O)NC(C(=O)NCC(N)=O)C(C)C` (configuration not stated) (Ac-[ξV]-Gly-NH2), the inhibition was 4%.

Consider `Cn1c(-c2ccc(C(=O)c3ccccc3)s2)nc2ccccc21`, for which the inhibition was 6%.

Consider `O=C(Oc1ccc2c(c1)CCC2)N1CCOCC1`, for which the inhibition is 3%.

Regarding `O=P(c1ccc2c(c1)OCCO2)(N1CCOCC1)N1CCOCC1`, the inhibition was 0%.

As for `CCOc1ccc(OCC)c(NC(=O)C(NS(=O)(=O)c2ccc3c(c2)oc(=O)n3C)C(C)C)c1` (configuration not stated), the inhibition was 7%.

For the molecule `O=C(O)CN1C(=O)CC(Cc2ccccc2)C1=O` (configuration not stated), the inhibition was 1%.

As to `CCCc1cc(=O)oc2c(C)c(O)c(CN3CCCCC3)cc12`, the inhibition is 1%.

Regarding `CO/N=C(\C(=O)N[C@@H]1C(=O)N2C(C(=O)O)=C(COC(C)=O)CS[C@H]12)c1csc(N)n1` (stereo in doubt), the inhibition was 0%.

With `Cc1noc(C)c1S(=O)(=O)N(CC(=O)NCc1ccc(Cl)cc1)c1ccc2c(c1)OCO2`, the inhibition was 9%.

Regarding `C=CCNC(=O)CCCC(=O)NCC=C`, the inhibition is 5%.

In the case of `CCCn1c(SCC(=O)Nc2cccc(C(=O)OCC)c2)nnc1-c1ccoc1C`, the inhibition was 7%.

As to `C=CCOc1nc2c(c(=O)n(C)c(=O)n2C)n1Cc1ccc(Cl)cc1Cl`, the inhibition is 8%.

Take `Fc1ccc2nc(Nc3nc4c(s3)CCCC4)sc2c1`: the inhibition was 3%.

Turning to `C=CCNC(=O)C1CC=CCC1C(=O)O` (configuration not stated), the inhibition was 4%.

For the molecule `CCO/C([O-])=N/c1c[n+](N2CCOCC2)no1`, the inhibition was 1%.

Regarding `COC(=O)Cc1csc(Nc2c(C)n(C)n(-c3ccccc3)c2=O)n1`, the inhibition was 8%.

Turning to `COc1ccccc1C1/C(=C(/O)c2ccc(C)cc2)C(=O)C(=O)N1Cc1ccco1` (configuration not stated), the inhibition is 10%.

As to `C=CCc1cccc2cc(C(=O)OCC)c(=O)oc12`, the inhibition is 6%.

In the case of `Cn1c(=O)c2c(nc(OCc3cccnc3)n2Cc2ccccc2)n(C)c1=O`, the inhibition is 3%.

Consider `CCOc1ccc(OCC)c(NC(=O)CN(C)S(=O)(=O)c2cccc3nsnc23)c1`, for which the inhibition is 4%.

Consider `O=C(OCC(O)C(O)COC(=O)c1ccccc1)c1ccccc1` (configuration not stated), for which the inhibition was 5%.

As for `c1ccc2c(CNn3cnnc3)cccc2c1`, the inhibition is 3%.
